Potency, outcome and max activation data for nine compounds are collected here from PubChem BioAssay (Tox21).

Values without a mark were called inactive. Records with an inconclusive call do not appear. The source made the active and inactive calls. Unless noted, calls follow the shape of the dose curve; as a rule, active = well fitted curve in the direction sought with a large enough effect in the repeat runs; inconclusive = weak or mixed curves; inactive = no such curve, though single readings can be large; an effect the other way counts as inactive or inconclusive.

Assay [1] is described as follows: qHTS assay to identify small molecule agonists of the estrogen receptor alpha (ER-alpha) signaling pathway in the presence of an antagonist - cell viability counter screen (AID 1259386). Also: nearly all actives have a fitted effect of over 30% in size. Also: potency is read from the fitted curve at half-maximal effect. An outline of the steps: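 Read-out: CellTiter-Fluor fluorescence after 1hr reagent incubation, measured in the same wells as the luciferase readout. VM7Luc4E2 cells were exposed to 15 compound concentrations with 10.0nM ICI-182,780 for 22hr at 37C.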

A short description of assay [2]: qHTS assay to identify small molecule antagonists of the progesterone receptor (PR) signaling pathway - cell viability counter screen (AID 1346798). Also: nearly all actives have a fitted effect of over 50% in size. Also: potency is read from the fitted curve at half-maximal effect. In short, it runs like this:
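Counter screen for cytotoxicity: viability of PR-UAS-bla HEK293T cells was measured with CellTiter-Glo luminescence following 16 hr compound exposure in the presence of R5020.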
(In qHTS, concentration-response curves come from the screen itself.)

The nature of assay [3]: qHTS assay to identify small molecule agonists of the TGF-beta/Smad signaling pathway (AID 1346859; active = well fitted activation curve with a large enough effect in the signal ratio in the repeat runs, not every such curve was filed as active; the % refers to the signal ratio; also: series mostly up to about 77 µM; % is scaled to controls: 0 for no effect and ±100 for the full control effect). In short, it runs like this: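 Reporter line: HEK 293T with stably integrated SBE-controlled beta-lactamase. Compound exposure lasts 5 hr at 37 C and 5% CO2; substrate loading follows for 2 hr at room temperature, with emission read at 460 and 530 nm.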
Assay [4] is described as follows: Human pregnane X receptor (PXR) small molecule agonists, qHTS cell viability counter screen (AID 1346977). Also: nearly all actives have a fitted effect of over 50% in size. Also: potency is read from the fitted curve at half-maximal effect. An outline of the steps:
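Cytotoxicity counter screen run in the same wells as the PXR luciferase assay, using PXR-Luc HepG2 cells in charcoal-stripped serum medium. Viability: CellTiter-Fluor fluorescence after 24hr compound treatment.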

A short description of assay [5]: Caspase-3/7 induction in HepG2 cells by small molecules, qHTS assay (AID 1346978). Also: nearly all actives have a fitted effect of over 15% in size. Also: potency is read from the fitted curve at half-maximal effect. In short, it runs like this: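 Caspase-3/7 induction was measured by Caspase-Glo 3/7 luminescence (30 min, room temperature) after a 17 hr compound exposure of wild-type HepG2 cells seeded at 2,000 per well and pre-incubated 5 hr.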
Assay [6] is described as follows: Caspase-3/7 induction in CHO-K1 cells by small molecules, qHTS cell viability counter screen (AID 1346979). Also: nearly all actives have a fitted effect of over 35% in size. Also: potency is read from the fitted curve at half-maximal effect. In short, it runs like this:
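Cytotoxicity counter screen run in parallel with the caspase-3/7 assay: CHO-K1 cells, 16hr compound treatment at 37C, then CellTiter-Fluor for 1hr before fluorescence reading.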

Assay [7] is described as follows: Caspase-3/7 induction in CHO-K1 cells by small molecules, qHTS assay (AID 1346980). Also: nearly all actives have a fitted effect of over 15% in size. Also: potency is read from the fitted curve at half-maximal effect. An outline of the steps:
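Luminescent Caspase-Glo 3/7 read (30min, room temperature) quantified apoptosis induction. Cells were wild-type CHO-K1, treated with compound for 17hr at 37 C and 5% CO2.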

The nature of assay [8]: Caspase-3/7 induction in HepG2 cells by small molecules, qHTS cell viability counter screen (AID 1346981). Also: nearly all actives have a fitted effect of over 30% in size. Also: potency is read from the fitted curve at half-maximal effect. An outline of the steps:
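Fluorescence read-out of live-cell protease activity (CellTiter-Fluor) after 1 hr with reagent. This was measured in the same wells as the caspase-3/7 luminescence, on HepG2 cells exposed to DMSO-dissolved compounds for 16 hr at 37 C.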

In assay [9] the target is Nuclear receptor subfamily 1 group I member 2 (Homo sapiens) (UniProt O75469). Briefly: Human pregnane X receptor (PXR) small molecule agonists, qHTS assay (AID 1346982). Also: nearly all actives have a fitted effect of over 35% in size. Also: potency is read from the fitted curve at half-maximal effect. As to activation: % is scaled to controls: 0 for no effect and ±100 for the full control effect. In short, it runs like this:
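HepG2 PXR-Luc reporter line, 5% charcoal-stripped FBS; 5 hr pre-incubation, compound (DMSO) 24 hr at 37 C/5% CO2; ONE-Glo 30 min RT; luminescence read-out.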

In assay [10] the target is Acetylcholinesterase (Homo sapiens) (UniProt P22303). Briefly: Acetylcholinesterase (AChE) small molecule antagonists: colormetric cell-based qHTS assay (AID 1347395; calls by dose curve; also: % is scaled to controls: 0 for no effect and ±100 for the full control effect; nearly all actives have a fitted effect of over 30% in size). In short, it runs like this:
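Cells (SH-SY5Y, 2,000 per well) are seeded and left overnight at 37 C. Compound is added for 30 min, then DTNB and acetylthiocholine for a further 90 min at 37 C before absorbance-based thiocholine detection.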

In assay [11] the target is Progesterone receptor (Homo sapiens) (UniProt P06401). Briefly: qHTS assay to identify small molecule antagonists of the progesterone receptor (PR) signaling pathway (AID 1346795; active = well fitted inhibition curve with a large enough effect in the signal ratio in the repeat runs, not every such curve was filed as active; the % refers to the signal ratio; also: potency is read from the fitted curve at half-maximal effect). In short, it runs like this:
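Antagonist mode: compounds tested against 1 nM (final) promegestone stimulation in HEK293T cells expressing PR-UAS-bla reporter, 16 hr at 37C, 5% CO2; beta-lactamase activity detected via B/G FRET substrate after 2 hr at room temperature.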

Assay [12] can be described thus: qHTS assay to identify small molecule agonists of the TGF-beta/Smad signaling pathway - cell viability counter screen (AID 1346829). Also: nearly all actives have a fitted effect of over 45% in size. Also: potency is read from the fitted curve at half-maximal effect. In short, it runs like this: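 After overnight seating at 37 C and 5% CO2, reporter cells got compounds for 5 hr and FRET substrate for 2 hr; cell viability then came from CellTiter-Glo luminescence.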
In assay [13] the target is Thyrotropin-releasing hormone receptor (Homo sapiens) (UniProt P34981). Briefly: qHTS assay to identify small molecule agonists of the thyrotropin-releasing hormone receptor (TRHR) signaling pathway (AID 1346891; calls by dose curve; also: potency is read from the fitted curve at half-maximal effect;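 as to activation: HEK293 cells expressing TRHR with calcium dye readout; series mostly up to about 58 µM; % is scaled to controls: 0 for no effect and ±100 for the full control effect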). An outline of the steps: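 Cells: TRHR-Hek293, seeded and incubated 18 h. Dye loading: 2 h at 37 °C. Compound added from DMSO stock by pin tool. Read-out: kinetic calcium fluorescence over 3 min.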
Sequence of Thyrotropin-releasing hormone receptor (Homo sapiens) (P34981 whole entry, looked up): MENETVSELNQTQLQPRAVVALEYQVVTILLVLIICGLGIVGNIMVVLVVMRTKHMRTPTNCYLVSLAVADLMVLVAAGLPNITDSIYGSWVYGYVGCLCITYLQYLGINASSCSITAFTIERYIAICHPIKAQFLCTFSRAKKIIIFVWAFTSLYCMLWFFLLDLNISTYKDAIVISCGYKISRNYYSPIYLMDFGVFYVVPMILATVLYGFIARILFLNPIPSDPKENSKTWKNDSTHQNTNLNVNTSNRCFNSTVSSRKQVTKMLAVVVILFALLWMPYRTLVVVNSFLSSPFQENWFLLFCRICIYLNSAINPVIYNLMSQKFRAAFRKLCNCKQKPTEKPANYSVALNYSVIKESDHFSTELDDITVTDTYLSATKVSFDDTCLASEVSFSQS

Assay [14] in a line: qHTS assay to identify small molecule antagonists of the TGF-beta/Smad signaling pathway - cell viability counter screen (AID 1346824). Also: nearly all actives have a fitted effect of over 50% in size. Also: potency is read from the fitted curve at half-maximal effect. In short, it runs like this: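 Cytotoxicity counter-screen run in the same wells as the beta-lactamase Smad reporter read: CellTiter-Glo luminescence after 30 min at room temperature. HEK 293T SBE-bla cells had 5 hr compound exposure at 37 C with TGF-beta1 (0.25 ng/mL stock).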

Assay [15] deals with Thyrotropin-releasing hormone receptor (Homo sapiens) (UniProt P34981). Briefly: qHTS assay to identify small molecule antagonists of the thyrotropin-releasing hormone receptor (TRHR) signaling pathway (AID 1346877; active = well fitted inhibition curve with a large enough effect in the repeat runs, not every such curve was filed as active; also: potency is read from the fitted curve at half-maximal effect). In short, it runs like this: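 HEK293/TRHR cells, 18 h, 37 °C; Ca2+ dye 2 h; cpd 5 min RT; TRH 1 nM final; fluorescence read 3 min, 1 s intervals; 15 concs, triplicate.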

The target in assay [16] is Nuclear receptor subfamily 1 group I member 2 (Rattus norvegicus) (UniProt Q9R1A7). Briefly: Rat pregnane X receptor (rPXR) activation by small molecules, qHTS assay (AID 1346983). Also: % is scaled to controls: 0 for no effect and ±100 for the full control effect; nearly all actives have a fitted effect of over 20% in size. Particulars: rPXR luciferase reporter cells, One-Glo luminescence, 24 h; max activation: stronger effect = higher value. In short, it runs like this: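 Luminescent readout (One-Glo luciferase, 30 min room temperature) followed 24 hr compound treatment at 37 C of rPXR cells plated 2,000 per well and preincubated 5hr; qHTS format with compounds delivered in DMSO.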
Sequence of Nuclear receptor subfamily 1 group I member 2 (Rattus norvegicus) (Q9R1A7 whole entry, looked up): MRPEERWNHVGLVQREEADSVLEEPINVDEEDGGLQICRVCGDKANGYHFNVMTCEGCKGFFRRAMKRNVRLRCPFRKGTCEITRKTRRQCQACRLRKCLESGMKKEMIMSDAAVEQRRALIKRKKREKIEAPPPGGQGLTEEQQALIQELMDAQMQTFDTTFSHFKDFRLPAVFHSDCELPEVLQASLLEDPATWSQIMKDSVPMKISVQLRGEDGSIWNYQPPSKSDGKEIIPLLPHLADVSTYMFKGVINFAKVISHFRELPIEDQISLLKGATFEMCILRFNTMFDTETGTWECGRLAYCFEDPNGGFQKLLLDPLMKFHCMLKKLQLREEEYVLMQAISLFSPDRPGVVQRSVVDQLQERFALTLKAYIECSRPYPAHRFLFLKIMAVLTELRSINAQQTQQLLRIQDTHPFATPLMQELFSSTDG

Assay [17] addresses Nuclear receptor subfamily 1 group I member 2 (Homo sapiens) (UniProt O75469). The assay is described as follows: CYP3A4 induction through human pregnane X receptor (PXR) by small molecules, qHTS assay (AID 1346984). Also: % is scaled to controls: 0 for no effect and ±100 for the full control effect; nearly all actives have a fitted effect of over 40% in size. In short, it runs like this:
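HepG2-derived DPX-2 line carrying PXR plus a CYP3A4-promoter luciferase reporter; cells plated 5 hr, compound-exposed 24 hr at 37C. CYP3A4 activity probed with 3uM (final) Luciferin-IPA for 3hr, then luciferase read after One-Glo.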

Assay [18] has the same target. Briefly: Human pregnane X receptor (PXR) activation by small molecules, qHTS assay (AID 1346985). Also: potency is read from the fitted curve at half-maximal effect; nearly all actives have a fitted effect of over 40% in size. An outline of the steps: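 DPX-2 cells (HepG2 co-transfected with a PXR response element and a CYP3A4-promoter luciferase construct) were seeded at 2,000 per well, rested 5 hr at 37C, then exposed to DMSO-dissolved compounds for 24 hr. Activation was read as luciferase luminescence.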

The nature of assay [19]: qHTS assay to identify small molecule agonists of the progesterone receptor (PR) signaling pathway - cell viability counter screen (AID 1346799; calls by dose curve; also: nearly all actives have a fitted effect of over 45% in size; also: potency is read from the fitted curve at half-maximal effect). In short, it runs like this: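 Cells (PR-UAS-bla HEK293T) are plated at 3,000/well in 2% charcoal-stripped FBS medium, rested 6 hr, dosed and incubated 16 hr at 37C. CellTiter-Glo is then added and luminescence measured after 30 min at room temperature.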

Sequence of Nuclear receptor subfamily 1 group I member 2 (Homo sapiens) (O75469 whole entry, looked up): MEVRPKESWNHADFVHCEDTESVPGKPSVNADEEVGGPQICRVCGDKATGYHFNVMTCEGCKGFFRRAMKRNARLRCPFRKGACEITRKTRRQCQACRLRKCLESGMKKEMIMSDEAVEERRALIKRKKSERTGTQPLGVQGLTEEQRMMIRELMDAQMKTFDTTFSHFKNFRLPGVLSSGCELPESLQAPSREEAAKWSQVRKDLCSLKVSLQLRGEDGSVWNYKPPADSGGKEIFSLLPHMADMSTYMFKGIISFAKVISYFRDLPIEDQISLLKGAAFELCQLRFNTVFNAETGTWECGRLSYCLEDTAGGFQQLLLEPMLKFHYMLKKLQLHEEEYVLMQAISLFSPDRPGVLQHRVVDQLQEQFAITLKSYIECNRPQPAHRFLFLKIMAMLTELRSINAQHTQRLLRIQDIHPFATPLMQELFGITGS
Sequence of Acetylcholinesterase (Homo sapiens) (P22303 whole entry, looked up): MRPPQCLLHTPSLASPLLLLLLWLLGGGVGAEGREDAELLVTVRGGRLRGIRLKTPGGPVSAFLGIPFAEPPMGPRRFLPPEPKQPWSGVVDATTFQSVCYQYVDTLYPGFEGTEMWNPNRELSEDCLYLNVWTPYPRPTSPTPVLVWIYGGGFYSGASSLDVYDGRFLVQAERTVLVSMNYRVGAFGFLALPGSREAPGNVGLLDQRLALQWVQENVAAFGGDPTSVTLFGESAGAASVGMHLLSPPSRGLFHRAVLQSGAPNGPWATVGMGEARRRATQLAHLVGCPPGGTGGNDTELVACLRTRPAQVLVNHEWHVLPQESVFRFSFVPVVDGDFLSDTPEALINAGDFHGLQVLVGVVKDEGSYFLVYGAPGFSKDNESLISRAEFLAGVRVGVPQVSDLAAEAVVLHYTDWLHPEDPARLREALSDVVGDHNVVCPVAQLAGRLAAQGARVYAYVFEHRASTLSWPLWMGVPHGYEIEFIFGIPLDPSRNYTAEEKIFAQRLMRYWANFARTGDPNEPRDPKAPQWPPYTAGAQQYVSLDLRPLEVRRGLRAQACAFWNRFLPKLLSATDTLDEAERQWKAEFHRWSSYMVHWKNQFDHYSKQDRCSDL
Sequence of Progesterone receptor (Homo sapiens) (P06401 whole entry, looked up): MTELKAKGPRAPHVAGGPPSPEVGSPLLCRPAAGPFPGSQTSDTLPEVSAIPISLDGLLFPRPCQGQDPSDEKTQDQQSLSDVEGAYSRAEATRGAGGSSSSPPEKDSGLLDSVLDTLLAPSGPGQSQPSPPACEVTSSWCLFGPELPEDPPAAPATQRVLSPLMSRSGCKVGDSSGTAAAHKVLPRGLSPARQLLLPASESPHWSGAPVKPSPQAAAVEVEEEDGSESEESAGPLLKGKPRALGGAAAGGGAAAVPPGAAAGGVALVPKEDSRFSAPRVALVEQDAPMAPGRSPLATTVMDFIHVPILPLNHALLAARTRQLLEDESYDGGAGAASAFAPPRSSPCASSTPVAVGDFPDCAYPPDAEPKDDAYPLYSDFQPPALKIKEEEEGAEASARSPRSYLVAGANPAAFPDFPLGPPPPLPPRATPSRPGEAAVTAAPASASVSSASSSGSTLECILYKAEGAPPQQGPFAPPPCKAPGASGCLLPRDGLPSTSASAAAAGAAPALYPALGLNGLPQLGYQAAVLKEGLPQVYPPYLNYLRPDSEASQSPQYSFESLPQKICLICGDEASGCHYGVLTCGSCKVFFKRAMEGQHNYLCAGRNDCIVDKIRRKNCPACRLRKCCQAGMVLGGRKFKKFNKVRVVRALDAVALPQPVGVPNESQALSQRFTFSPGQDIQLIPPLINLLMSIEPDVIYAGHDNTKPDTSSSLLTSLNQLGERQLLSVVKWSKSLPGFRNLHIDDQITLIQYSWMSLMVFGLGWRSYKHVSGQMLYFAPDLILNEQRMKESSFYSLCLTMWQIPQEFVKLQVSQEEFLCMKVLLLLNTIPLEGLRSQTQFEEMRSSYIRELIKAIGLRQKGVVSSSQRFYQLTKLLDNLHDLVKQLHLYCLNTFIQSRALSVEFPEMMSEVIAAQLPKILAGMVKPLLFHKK

For `CC(C)[C@@H](Nc1ccc(C(F)(F)F)cc1Cl)C(=O)OC(C#N)c1cccc(Oc2ccccc2)c1` (stereo partly drawn), the Potency entry in assay [1], in assay [2], in assay [4], in assay [5], in assay [6] and in [7] was “inactive” in each case. Further, the Potency entry in [8] and in assay [10] was “inactive” each time. Further, the compound was called inactive in assay [3]. Also, the Potency in assay [9] is 7.42 µM (active).

Take `N#CC(C#N)=NNc1cccc(Cl)c1`: the Potency in [1] was 21.7 µM (active); in assay [11], 13.7 µM (active); in [4] it was 3.86 µM (active); in [6], 3.86 µM (active); in assay [8], 24.3 µM (active). Moreover, the Potency entry in assay [12], in assay [13], in assay [5], in assay [7], in assay [9] and in [10] was “inactive” throughout.

Regarding `CCN(CC)CCN1C(=O)CN=C(c2ccccc2F)c2cc(Cl)ccc21`, the Potency entry in assay [1], in [2], in assay [14], in [12], in [15] and in [13] was “inactive” in each case. The Potency result in [5], in assay [6], in assay [7], in assay [8], in assay [17] and in assay [10] was “inactive” each time. Moreover, in assay [3], the call was inactive. Moreover, the Potency in assay [9] is 13.3 µM (active); in assay [18], 14.1 µM (active). Moreover, in assay [16], the max activation was 8.1%.

In the case of `O=[N+]([O-])c1cc(C(F)(F)F)c(Cl)c([N+](=O)[O-])c1Nc1ncc(C(F)(F)F)cc1Cl`, the Potency is 30.6 µM (active) in assay [1]; 24.3 µM (active) in assay [2]; 27.3 µM (active) in [19]; 30.9 µM (active) in assay [14]; 15.1 µM (active) in assay [15]; 17.2 µM (active) in [4]. The Potency in [8] is 54.5 µM (active); in [9] it was 8.63 µM (active). The Potency result in assay [13], in assay [5] and in assay [10] was “inactive” in each case.

In the case of `CC(Cc1ccccc1)N(C)Cc1ccco1` (stereo not drawn), the Potency result in assay [1], in assay [2], in assay [19], in assay [14], in [12] and in [15] was “inactive” in each case. The Potency entry in assay [13], in assay [4], in assay [5], in assay [6], in assay [7] and in assay [8] was “inactive” throughout. Further, the Potency result in assay [9] and in assay [10] was “inactive” in each case. Further, the call in [3] was inactive.

On to `CCCCn1cc[n+](C)c1.[Cl][Fe-]([Cl])([Cl])[Cl]`, for which the Potency result in [1], in assay [2], in assay [14], in [12], in [4] and in assay [5] was “inactive” throughout. Also, the Potency entry in [6], in assay [7] and in assay [8] was “inactive” throughout. Further, the outcome in assay [3] was inactive.

As for `CCC[CH2][Sn]([CH2]CCC)([CH2]CCC)[CH2]CCC`, the Potency in assay [1] is 17.2 µM (active); in [11], 24.3 µM (active); in assay [2], 43.3 µM (active); in [14], 38.9 µM (active); in [12], 38.9 µM (active); in assay [4], 15.4 µM (active). Moreover, the Potency in assay [5] is 68.6 µM (active); in assay [6], 9.69 µM (active); in [7] it was 17.2 µM (active); in assay [8], 61.1 µM (active); in assay [9], 6.11 µM (active). In addition, the Potency entry in assay [15], in [13] and in assay [10] was “inactive” throughout.

`C=CC(=O)[O][Sn]([CH2]CCC)([CH2]CCC)[CH2]CCC`: the Potency was 10.9 µM (active) in [1]; 4.33 µM (active) in [2]; 2.45 µM (active) in assay [14]; 1.95 µM (active) in assay [12]; 13.5 µM (active) in assay [15]; 17.4 µM (active) in assay [13]. The Potency in assay [4] was 0.686 µM (active); in assay [5] it was 2.43 µM (active); in assay [6], 0.686 µM (active); in [7] it was 1.22 µM (active); in assay [8], 3.86 µM (active); in [9] it was 0.172 µM (active). In addition, the Potency result in assay [10] was “inactive”.

As to `Cc1ccc([N+](=O)[O-])[c]2c1[O][Hg]2`, the Potency in [1] is 29.8 µM (active); in assay [2] it was 4.22 µM (active); in assay [19], 5.31 µM (active); in assay [14] it was 19 µM (active); in [12] it was 23.9 µM (active); in [4], 6.68 µM (active). Also, the figures for the Potency in [6], in assay [8] and in assay [9] were 1.68 µM (active), 21.1 µM (active) and 0.668 µM (active), respectively. Besides, the compound was classed as inactive in assay [3]. Further, the Potency entry in assay [5], in assay [7] and in [10] was “inactive” in each case.
